Laboratory results: PubChem BioAssay AID1159580 (chemical genetic matrix, 2015)
Several values for one entry are separate records, joined by “and”; a condition that tells them apart may be missing. Identical values can stand only once. Among all 5,500 compounds or so, about 2,000 (36%) were called active. Not shown: some 18% with an inconclusive outcome. No stated cut-off is given here; in the data, active means normalized growth mostly below about 0.91 (no sharp cut-off); inconclusive means no clear call, values can overlap the other calls; inactive means mostly above about 0.92. Some of the results follow.

Experiment: chemical genetic growth profiling, strain panel (AID 1159580);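 further: tested at 20 µM; growth read once vehicle control cultures reached saturation at 30 °C; 1 = growth at the plate median or of vehicle wells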
Conditions: growth OD

CCCCC[C@H]1C(=O)O[C@H](C)[C@H](NC(=O)c2cccc(NC=O)c2O)C(=O)O[C@@H](C)[C@@H]1OC(=O)CC(C)C
normalized growth (S. cerevisiae deletion strains, locus YBR021W, strain FUR4, stronger effect = lower value): 0.965 (inactive)
normalized growth (S. cerevisiae deletion strains, locus YBR229C, strain ROT2, stronger effect = lower value): 0.949 (inactive)
normalized growth (S. cerevisiae deletion strains, locus YCL029C, strain bik1, stronger effect = lower value): 0.922 (inactive)
normalized growth (S. cerevisiae deletion strains, locus YDL035C, strain GPR1, stronger effect = lower value): 0.839 (active)
normalized growth (S. cerevisiae deletion strains, locus YDL074C, strain BRE1, stronger effect = lower value): 0.797 (inactive)
normalized growth (S. cerevisiae deletion strains, locus YDL101C, strain DUN1, stronger effect = lower value): 0.936 (inactive)
normalized growth (S. cerevisiae deletion strains, locus YDL134C, strain PPH21, stronger effect = lower value): 0.86 (active)
normalized growth (S. cerevisiae deletion strains, locus YDL185W, strain tfp1, stronger effect = lower value): 0.919 (inactive)
normalized growth (S. cerevisiae deletion strains, locus YDL192W, strain arf1, stronger effect = lower value): 0.91 (active)
normalized growth (S. cerevisiae deletion strains, locus YDR101C, strain arx1, stronger effect = lower value): 0.93 (inactive)
normalized growth (S. cerevisiae deletion strains, locus YDR162C, strain NBP2, stronger effect = lower value): 0.905 (inactive)
normalized growth (S. cerevisiae deletion strains, locus YDR318W, strain mcm21, stronger effect = lower value): 0.908 (active)
normalized growth (S. cerevisiae deletion strains, locus YDR388W, stronger effect = lower value): 0.913 (active)
normalized growth (S. cerevisiae deletion strains, locus YDR502C, strain sam2, stronger effect = lower value): 0.939 (inactive)
normalized growth (S. cerevisiae deletion strains, locus YEL061C, strain CIN8, stronger effect = lower value): 0.936 (inactive)
normalized growth (S. cerevisiae deletion strains, locus YER110C, stronger effect = lower value): 0.979 (inactive)
normalized growth (S. cerevisiae deletion strains, locus YER155C, strain BEM2, stronger effect = lower value): 0.978 (inactive)
normalized growth (S. cerevisiae deletion strains, locus YER167W, strain BCK2, stronger effect = lower value): 0.904 (active)
normalized growth (S. cerevisiae deletion strains, locus YGL078C, strain dbp3, stronger effect = lower value): 0.895 (active)
normalized growth (S. cerevisiae deletion strains, locus YGL086W, strain mad1, stronger effect = lower value): 0.923 (active)
normalized growth (S. cerevisiae deletion strains, locus YGL248W, strain PDE1, stronger effect = lower value): 0.912 (inactive)
normalized growth (S. cerevisiae deletion strains, locus YGR135W, strain pre9, stronger effect = lower value): 0.891 (active)
normalized growth (S. cerevisiae deletion strains, locus YGR252W, strain gcn5, stronger effect = lower value): 0.684 (active)
normalized growth (S. cerevisiae deletion strains, locus YHR030C, strain SLT2, stronger effect = lower value): 0.947 (inactive) and 0.873 (inactive)
normalized growth (S. cerevisiae deletion strains, locus YHR079C, strain IRE1 (second series), stronger effect = lower value): 0.943 (inactive)
normalized growth (S. cerevisiae deletion strains, locus YHR079C, strain IRE1, stronger effect = lower value): 0.863 (inactive)
normalized growth (S. cerevisiae deletion strains, locus YHR094C, strain hxt1, stronger effect = lower value): 0.933 (inactive)
normalized growth (S. cerevisiae deletion strains, locus YHR129C, strain ARP1, stronger effect = lower value): 0.904 (active)
normalized growth (S. cerevisiae deletion strains, locus YHR200W, strain rpn10, stronger effect = lower value): 0.904 (active)
normalized growth (S. cerevisiae deletion strains, locus YIL066C, strain RNR3, stronger effect = lower value): 0.88 (inactive)
normalized growth (S. cerevisiae deletion strains, locus YIL073C, strain SPO22, stronger effect = lower value): 0.844 (inactive)
normalized growth (S. cerevisiae deletion strains, locus YIL125W, strain kgd1, stronger effect = lower value): 0.896 (active)
normalized growth (S. cerevisiae deletion strains, locus YIR030C, strain dcg1, stronger effect = lower value): 0.946 (inactive)
normalized growth (S. cerevisiae deletion strains, locus YJL095W, strain BCK1, stronger effect = lower value): 0.875 (inactive) and 0.859 (active)
normalized growth (S. cerevisiae deletion strains, locus YJL134W, strain LCB3, stronger effect = lower value): 0.932 (inactive)
normalized growth (S. cerevisiae deletion strains, locus YJL168C, strain set2, stronger effect = lower value): 0.933 (inactive)
normalized growth (S. cerevisiae deletion strains, locus YJL187C, strain SWE1 (second series), stronger effect = lower value): 0.889 (inactive)
normalized growth (S. cerevisiae deletion strains, locus YJR043C, strain POL32, stronger effect = lower value): 0.838 (active)
normalized growth (S. cerevisiae deletion strains, locus YJR066W, strain TOR1, stronger effect = lower value): 0.861 (inactive)
normalized growth (S. cerevisiae deletion strains, locus YKL068W, stronger effect = lower value): 1.02 (inactive)
normalized growth (S. cerevisiae deletion strains, locus YKL085W, strain MDH1 (second series), stronger effect = lower value): 0.961 (inactive)
normalized growth (S. cerevisiae deletion strains, locus YKL085W, strain MDH1, stronger effect = lower value): 0.961 (inactive)
normalized growth (S. cerevisiae deletion strains, locus YKL190W, strain CNB1, stronger effect = lower value): 0.933 (inactive)
normalized growth (S. cerevisiae deletion strains, locus YKR001C, strain vps1, stronger effect = lower value): 0.922 (inactive)
normalized growth (S. cerevisiae deletion strains, locus YLR039C, strain RIC1, stronger effect = lower value): 0.933 (inactive)
normalized growth (S. cerevisiae deletion strains, locus YLR058C, strain SHM2, stronger effect = lower value): 0.932 (inactive)
normalized growth (S. cerevisiae deletion strains, locus YLR102C, strain apc9, stronger effect = lower value): 0.944 (inactive)
normalized growth (S. cerevisiae deletion strains, locus YLR113W, strain HOG1, stronger effect = lower value): 0.777 (active)
normalized growth (S. cerevisiae deletion strains, locus YLR262C, strain YPT6, stronger effect = lower value): 0.84 (inactive)
normalized growth (S. cerevisiae deletion strains, locus YLR268W, strain sec22, stronger effect = lower value): 0.923 (inactive)
normalized growth (S. cerevisiae deletion strains, locus YLR330W, strain CHS5, stronger effect = lower value): 0.962 (inactive)
normalized growth (S. cerevisiae deletion strains, locus YLR342W, strain FKS1 (second series), stronger effect = lower value): 0.887 (inactive)
normalized growth (S. cerevisiae deletion strains, locus YLR371W, strain rom2, stronger effect = lower value): 0.921 (inactive)
normalized growth (S. cerevisiae deletion strains, locus YLR418C, strain cdc73, stronger effect = lower value): 0.893 (inactive)
normalized growth (S. cerevisiae deletion strains, locus YML016C, strain PPZ1, stronger effect = lower value): 0.946 (inactive)
normalized growth (S. cerevisiae deletion strains, locus YML032C, strain rad52, stronger effect = lower value): 0.83 (active)
normalized growth (S. cerevisiae deletion strains, locus YML124C, strain tub3, stronger effect = lower value): 0.943 (inactive)
normalized growth (S. cerevisiae deletion strains, locus YMR078C, strain ctf18, stronger effect = lower value): 0.9 (active)
normalized growth (S. cerevisiae deletion strains, locus YMR223W, strain ubp8, stronger effect = lower value): 0.88 (active)
normalized growth (S. cerevisiae deletion strains, locus YMR263W, strain SAP30, stronger effect = lower value): 0.921 (inactive)
normalized growth (S. cerevisiae deletion strains, locus YMR307W, strain GAS1, stronger effect = lower value): 0.616 (inactive)
normalized growth (S. cerevisiae deletion strains, locus YNL067W, strain RPL9B, stronger effect = lower value): 0.921 (inactive)
normalized growth (S. cerevisiae deletion strains, locus YNL183C, strain NPR1, stronger effect = lower value): 0.827 (active)
normalized growth (S. cerevisiae deletion strains, locus YNL233W, strain BNI4, stronger effect = lower value): 0.914 (inactive)
normalized growth (S. cerevisiae deletion strains, locus YNL250W, strain rad50, stronger effect = lower value): 0.853 (active)
normalized growth (S. cerevisiae deletion strains, locus YNL271C, strain bni1, stronger effect = lower value): 0.9 (active)
normalized growth (S. cerevisiae deletion strains, locus YNL298W, strain CLA4, stronger effect = lower value): 0.891 (active)
normalized growth (S. cerevisiae deletion strains, locus YNL307C, strain MCK1, stronger effect = lower value): 0.967 (inactive)
normalized growth (S. cerevisiae deletion strains, locus YNL322C, strain KRE1, stronger effect = lower value): 0.937 (inactive)
normalized growth (S. cerevisiae deletion strains, locus YNR052C, strain pop2, stronger effect = lower value): 0.874 (active)
normalized growth (S. cerevisiae deletion strains, locus YOL006C, strain TOP1, stronger effect = lower value): 0.736 (inactive)
normalized growth (S. cerevisiae deletion strains, locus YOL012C, strain htz1): 0.619 (inactive)
normalized growth (S. cerevisiae deletion strains, locus YOL147C, strain pex11, stronger effect = lower value): 0.942 (inactive)
normalized growth (S. cerevisiae deletion strains, locus YOR061W, strain CKA2, stronger effect = lower value): 0.895 (inactive)
normalized growth (S. cerevisiae deletion strains, locus YOR069W, strain VPS5, stronger effect = lower value): 0.932 (inactive)
normalized growth (S. cerevisiae deletion strains, locus YOR136W, strain idh2, stronger effect = lower value): 0.983 (inactive)
normalized growth (S. cerevisiae deletion strains, locus YOR144C, strain elg1, stronger effect = lower value): 0.933 (active)
normalized growth (S. cerevisiae deletion strains, locus YOR184W, strain ser1, stronger effect = lower value): 0.674 (active)
normalized growth (S. cerevisiae deletion strains, locus YOR231W, strain MKK1, stronger effect = lower value): 0.864 (inactive)
normalized growth (S. cerevisiae deletion strains, locus YOR316C, strain cot1, stronger effect = lower value): 0.945 (inactive)
normalized growth (S. cerevisiae deletion strains, locus YPL256C, strain CLN2, stronger effect = lower value): 0.912 (inactive)
normalized growth (S. cerevisiae deletion strains, locus YPR119W, strain clb2, stronger effect = lower value): 0.939 (inactive)
normalized growth (S. cerevisiae deletion strains, locus YPR141C, strain kar3, stronger effect = lower value): 0.9 (active)
normalized growth (S. cerevisiae deletion strains, locus YPR163C, strain tif3, stronger effect = lower value): 0.893 (active)
normalized growth (S. cerevisiae deletion strains, locus YPR167C, strain met16, stronger effect = lower value): 0.939 (inactive)
normalized growth (S. cerevisiae deletion strains, strain wtn01, stronger effect = lower value): 0.901 (inactive)
normalized growth (S. cerevisiae strains, strain wild type, stronger effect = lower value): 0.895 (active)
